Our source for the growth values is PubChem BioAssay (NCI).

Some test systems named below: NCI-H23 lung; NCI-H226 lung; NCI-H322M lung; HOP-62 NSCLC; NCI-H460 lung; HOP-92 NSCLC; NCI-H522 lung; A549/ATCC NSCLC; 786-0 renal; COLO 205 colon; DU-145 prostate; K-562 leukemia; MALME-3M melanoma; MDA-MB-231 breast; RXF 393 renal; SF-268 CNS; SF-295 CNS; SF-539 CNS; UACC-257 melanoma; M14 melanoma.
Test in all cases: NCI-60 one-dose screen, 48 h (100 = growth as untreated, 0 = no growth, -100 = all killed)
What all share (conditions): 10 µM

Compounds without any hit were thinned out: in the full panel of roughly 83,000, 20% have a hit.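 Values shown are percent growth following 48 h exposure of cells in 96-well plates to a single concentration of compound; below 10 was considered active.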 Values without a mark were called inactive. Calls of active or inactive are those of the source.

For `O=C(Nc1cccc(F)c1)Nc1cccc(Cl)c1`, the growth with NCI-H23 lung is 89.8%; in the experiment with NCI-H226 lung, 102%; in the experiment with NCI-H322M lung it was 94.8%; with HOP-62 NSCLC, 99.6%; in the experiment with NCI-H460 lung it was 56%; in the experiment on HOP-92 NSCLC, 76.7%. Further, the growth is 90.5% in the experiment with NCI-H522 lung; 74.7% with A549/ATCC NSCLC; 94.2% in the experiment with 786-0 renal; 93.6% in the experiment with COLO 205 colon; 65.8% with DU-145 prostate; 10.9% in the experiment with K-562 leukemia. For the same compound, the growth is 84.6% with MALME-3M melanoma; 80.7% with MDA-MB-231 breast; 104% in the experiment with RXF 393 renal; 80.4% with SF-268 CNS; 92.7% with SF-295 CNS; 105% with SF-539 CNS. Further, the figures for the growth with UACC-257 melanoma and in the experiment on M14 melanoma were 87.7% and 100%, respectively.
As to `CS(=O)(=O)Nc1ccc(OCc2nnc(-c3ccc(Cl)cc3)o2)c(F)c1`, the growth in the experiment with NCI-H23 lung is 93.6%; in the experiment on NCI-H226 lung it was 86.2%; in the experiment with NCI-H322M lung, 109%; in the experiment on HOP-62 NSCLC, 87.2%; in the experiment on NCI-H460 lung, 98.9%; in the experiment on HOP-92 NSCLC, 88.3%. In addition, the growth in the experiment with NCI-H522 lung is 94.8%; with A549/ATCC NSCLC it was 90.2%; with 786-0 renal, 89.4%; with COLO 205 colon, 110%; in the experiment on DU-145 prostate, 101%; in the experiment with K-562 leukemia, 100%. The growth was 111% with MALME-3M melanoma; 85.7% with MDA-MB-231 breast; 108% in the experiment with RXF 393 renal; 98.9% in the experiment on SF-268 CNS; 94.1% with SF-295 CNS; 85.1% in the experiment on SF-539 CNS. For the same compound, the figures for the growth in the experiment on UACC-257 melanoma and in the experiment with M14 melanoma were 99.6% and 99.3%, respectively.
For the compound `COc1cc(-c2cc(/C=C/C(C)=O)[nH]n2)cc(OC)c1OC`, the growth in the experiment on NCI-H23 lung was 87.7%; with NCI-H226 lung it was 81.7%; in the experiment with NCI-H322M lung, 79.4%; in the experiment with HOP-62 NSCLC, 84.2%; with NCI-H460 lung, 95.2%; with HOP-92 NSCLC, 74.9%. Besides, the growth in the experiment with NCI-H522 lung is -66% (active); with A549/ATCC NSCLC, 86.2%; in the experiment on 786-0 renal, 84.5%; in the experiment on COLO 205 colon, 93.4%; in the experiment on DU-145 prostate, 77%; in the experiment with K-562 leukemia, 46.6%. Besides, the growth is 67.5% with MALME-3M melanoma; 78.8% with MDA-MB-231 breast; 89.4% in the experiment with RXF 393 renal; 82.4% with SF-268 CNS; 76% with SF-295 CNS; 93.4% with SF-539 CNS. Further, the growth in the experiment on UACC-257 melanoma is 79.9%; with M14 melanoma, 84.9%.
For the compound `O=C(Nc1cccc(Cl)c1)OCC(COC(=O)Nc1cccc(Cl)c1)(COC(=O)Nc1cccc(Cl)c1)[N+](=O)[O-]`, the growth is 22.9% in the experiment with NCI-H23 lung; 66.4% with NCI-H226 lung; 45.8% in the experiment on NCI-H322M lung; 41.8% in the experiment with HOP-62 NSCLC; 17.9% with NCI-H460 lung; 18.6% in the experiment on HOP-92 NSCLC. The growth is 27.4% with NCI-H522 lung; 26.2% with A549/ATCC NSCLC; 32.8% in the experiment with 786-0 renal; 35.5% with COLO 205 colon; 44.2% in the experiment with DU-145 prostate; 26.4% in the experiment with K-562 leukemia. For the same compound, the growth in the experiment on MALME-3M melanoma was 59%; in the experiment with MDA-MB-231 breast, 40.3%; in the experiment with RXF 393 renal it was 57.1%; in the experiment with SF-268 CNS, 35.4%; with SF-295 CNS, 20.8%; in the experiment with SF-539 CNS, 59.5%. Moreover, the growth in the experiment with UACC-257 melanoma was 52.3%; in the experiment on M14 melanoma, 24.4%.
For the compound `O=C(c1ccccc1)C(Nc1ccccc1)c1ccccc1` (stereo not given), the growth is 84.5% in the experiment with NCI-H23 lung; 82.7% in the experiment with NCI-H226 lung; 85.4% with NCI-H322M lung; 83.5% in the experiment with HOP-62 NSCLC; 98.1% with NCI-H460 lung; 78.6% in the experiment on HOP-92 NSCLC. Besides, the growth is 67.7% in the experiment with NCI-H522 lung; 87.4% in the experiment with A549/ATCC NSCLC; 97.3% in the experiment with 786-0 renal; 98.7% in the experiment with COLO 205 colon; 100% with DU-145 prostate; 90.5% in the experiment on K-562 leukemia. Moreover, the growth was 90% in the experiment with MALME-3M melanoma; 89.7% with MDA-MB-231 breast; 103% in the experiment with RXF 393 renal; 93.1% in the experiment on SF-268 CNS; 90.7% with SF-295 CNS; 96.7% with SF-539 CNS. The results for the growth in the experiment with UACC-257 melanoma and in the experiment on M14 melanoma were 93.4% and 97.5%, respectively.
With `CCC1(C)OC(=O)NC1=O` (stereo not given), the growth is 96% in the experiment with NCI-H23 lung; 93.1% in the experiment on NCI-H226 lung; 105% with NCI-H322M lung; 71.1% in the experiment on HOP-62 NSCLC; 111% in the experiment with NCI-H460 lung; 93.2% in the experiment with HOP-92 NSCLC. For the same compound, the growth in the experiment with NCI-H522 lung was 84.5%; in the experiment with A549/ATCC NSCLC, 79.2%; with 786-0 renal, 99.6%; with COLO 205 colon it was 103%; in the experiment on DU-145 prostate it was 111%; with K-562 leukemia, 91.7%. Also, the growth in the experiment on MALME-3M melanoma was 106%; with MDA-MB-231 breast, 109%; in the experiment on RXF 393 renal, 121%; with SF-268 CNS, 103%; with SF-295 CNS, 103%; in the experiment with SF-539 CNS, 99.1%. Also, the growth with UACC-257 melanoma was 90.9%; in the experiment with M14 melanoma, 97.2%.
